# Source: the supplement of paper PMC10849652
# The full data set covers some 7,900 targets. This sample favours those with a hit. About 0.6% of all pairs of compound and target were hits. Values without a mark were called inactive.
# How the values were obtained:
# Assay in all cases: log2 fold change, soluble protein after heating vs DMSO (PISA); higher = thermal stabilisation; K562 cells, 10 uM, 30 min; active = over 0.2 and 3.5 SD of the protein, either way, in both replicates (recomputed)
# saracatinib = compound: CN1CCN(CCOc2cc(OC3CCOCC3)c3c(Nc4c(Cl)ccc5c4OCO5)ncnc3c2)CC1 [saracatinib]
# Method in brief: (§1)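 Values are thermal stability changes relative to control samples and are taken from duplicates. They are stated as log2 fold changes. Before quantification by TMTpro 16plex LC-MS/MS with equalised channel sums, K562 cells at 2×10^6 cells/mL were treated with 10 μM compound for 30 min, heated in aliquots for 3 min across 48°C-58°C, pooled, extracted in PBS with 0.5% NP-40 at 4°C, and centrifuged at 21,000xg for 90 min to give the soluble supernatant.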
# sotrastaurin = compound: CN1CCN(c2nc(C3=C(c4c[nH]c5ccccc45)C(=O)NC3=O)c3ccccc3n2)CC1 [sotrastaurin]
# Method in brief: as §1
# alvocidib = compound: CN1CC[C@H](c2c(O)cc(O)c3c(=O)cc(-c4ccccc4Cl)oc23)[C@H](O)C1 [alvocidib]
# Method in brief: as §1
# Tubastatin A = compound: CN1CCc2c(c3ccccc3n2Cc2ccc(C(=O)NO)cc2)C1 [Tubastatin A]
# Method in brief: as §1
# [1] = compound: CNC(=O)C1=CC=CC=C1NC2=NC(=NC=C2Cl)NC3=C(C=C(C=C3)N4CCOCC4)OC
# Method in brief: as §1
# defactinib = compound: CNC(=O)c1ccc(Nc2ncc(C(F)(F)F)c(NCc3nccnc3N(C)S(C)(=O)=O)n2)cc1 [defactinib]
# Method in brief: as §1
# rucaparib = compound: CNCc1ccc(-c2[nH]c3cc(F)cc4c3c2CCNC4=O)cc1 [rucaparib]
# Method in brief: as §1
# [2] = compound: CNc1nc(-c2ccc3c(N)n[nH]c3c2)cc(N2C[C@@H](C(=O)NC3CCCCC3)CC[C@H]2C)n1
# Method in brief: as §1
# encorafenib = compound: COC(=O)N[C@@H](C)CNc1nccc(-c2cn(C(C)C)nc2-c2cc(Cl)cc(NS(C)(=O)=O)c2F)n1 [encorafenib]
# Method in brief: as §1
# [3] = compound: COC(=O)[C@H](CCSC)NC(=O)C1=C(C=C(C=C1)NC[C@H](CS)N)C2=CC=CC=C2
# Method in brief: as §1
# [4] = compound: COC1=CC=C(C=C1)CN2C=CC3=C2C=C(C=C3)C(=O)NO
# Method in brief: as §1
# filanesib = compound: CON(C)C(=O)N1N=C(c2cc(F)ccc2F)S[C@@]1(CCCN)c1ccccc1 [filanesib]
# Method in brief: as §1
# zotarolimus = compound: CO[C@H]1C[C@@H]2CC[C@@H](C)[C@@](O)(O2)C(=O)C(=O)N2CCCC[C@H]2C(=O)O[C@H]([C@H](C)C[C@@H]2CC[C@H](n3cnnn3)[C@H](OC)C2)CC(=O)[C@H](C)/C=C(\C)[C@@H](O)[C@@H](OC)C(=O)[C@H](C)C[C@H](C)/C=C/C=C/C=C/1C [zotarolimus]
# Method in brief: as §1
# idasanutlin = compound: COc1cc(C(=O)O)ccc1NC(=O)[C@@H]1N[C@@H](CC(C)(C)C)[C@](C#N)(c2ccc(Cl)cc2F)[C@H]1c1cccc(Cl)c1F [idasanutlin]
# Method in brief: as §1
# alisertib = compound: COc1cc(Nc2ncc3c(n2)-c2ccc(Cl)cc2C(c2c(F)cccc2OC)=NC3)ccc1C(=O)O [alisertib]
# Method in brief: as §1
# [5] = compound: COc1cc2nc(-c3cc(F)ccc3O)nc(N[C@@H]3CNC[C@H]3C(C)(C)O)c2cc1OC
# Method in brief: as §1
# gefitinib = compound: COc1cc2ncnc(Nc3ccc(F)c(Cl)c3)c2cc1OCCCN1CCOCC1 [gefitinib]
# Method in brief: as §1
# [6] = compound: COc1cccc2cc(-c3nc([C@H]4CC[C@H](C(=O)O)CC4)n4ncnc(N)c34)[nH]c12
# Method in brief: as §1
# lapatinib = compound: CS(=O)(=O)CCNCc1ccc(-c2ccc3ncnc(Nc4ccc(OCc5cccc(F)c5)c(Cl)c4)c3c2)o1 [lapatinib]
# Method in brief: as §1
# pictilisib = compound: CS(=O)(=O)N1CCN(Cc2cc3nc(-c4cccc5[nH]ncc45)nc(N4CCOCC4)c3s2)CC1 [pictilisib]
# Method in brief: as §1
# Sequence of UniProt P51809 (P51809 whole entry, looked up): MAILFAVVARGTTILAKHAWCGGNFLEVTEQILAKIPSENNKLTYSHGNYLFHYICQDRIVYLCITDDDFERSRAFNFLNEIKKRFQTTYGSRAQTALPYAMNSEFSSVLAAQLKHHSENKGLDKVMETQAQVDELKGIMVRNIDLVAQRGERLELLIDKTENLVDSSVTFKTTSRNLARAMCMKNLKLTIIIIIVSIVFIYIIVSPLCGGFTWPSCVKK
# Sequence of UniProt O60701 (O60701 whole entry, looked up): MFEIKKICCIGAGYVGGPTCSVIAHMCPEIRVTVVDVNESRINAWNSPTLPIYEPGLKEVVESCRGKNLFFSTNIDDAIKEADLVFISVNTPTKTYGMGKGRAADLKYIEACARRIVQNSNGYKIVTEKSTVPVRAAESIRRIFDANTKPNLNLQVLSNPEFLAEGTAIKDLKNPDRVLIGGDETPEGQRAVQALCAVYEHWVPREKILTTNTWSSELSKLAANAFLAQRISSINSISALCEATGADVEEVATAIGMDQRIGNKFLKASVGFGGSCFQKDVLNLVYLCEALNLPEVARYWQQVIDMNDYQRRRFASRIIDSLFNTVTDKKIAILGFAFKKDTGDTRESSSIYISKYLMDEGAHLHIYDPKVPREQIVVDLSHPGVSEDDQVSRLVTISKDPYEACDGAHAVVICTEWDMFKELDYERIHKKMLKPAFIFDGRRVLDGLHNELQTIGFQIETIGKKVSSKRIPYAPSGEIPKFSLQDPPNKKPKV
# Sequence of UniProt Q9NP79 (Q9NP79 whole entry, looked up): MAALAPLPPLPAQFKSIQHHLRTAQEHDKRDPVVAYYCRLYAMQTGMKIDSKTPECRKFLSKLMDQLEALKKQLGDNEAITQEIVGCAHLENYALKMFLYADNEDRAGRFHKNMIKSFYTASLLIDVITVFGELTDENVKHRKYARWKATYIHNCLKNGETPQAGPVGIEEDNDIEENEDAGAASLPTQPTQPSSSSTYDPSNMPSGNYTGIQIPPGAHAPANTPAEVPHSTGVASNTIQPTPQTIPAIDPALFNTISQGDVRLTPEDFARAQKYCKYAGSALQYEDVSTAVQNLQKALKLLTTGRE
# Sequence of UniProt A0PJW6 (A0PJW6 whole entry, looked up): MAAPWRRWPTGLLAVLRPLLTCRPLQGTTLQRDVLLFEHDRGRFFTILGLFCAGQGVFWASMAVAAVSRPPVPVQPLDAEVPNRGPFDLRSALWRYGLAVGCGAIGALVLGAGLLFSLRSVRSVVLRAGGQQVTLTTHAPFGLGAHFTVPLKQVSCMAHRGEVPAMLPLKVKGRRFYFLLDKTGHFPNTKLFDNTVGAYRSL
# Sequence of UniProt Q969X6 (Q969X6 whole entry, looked up): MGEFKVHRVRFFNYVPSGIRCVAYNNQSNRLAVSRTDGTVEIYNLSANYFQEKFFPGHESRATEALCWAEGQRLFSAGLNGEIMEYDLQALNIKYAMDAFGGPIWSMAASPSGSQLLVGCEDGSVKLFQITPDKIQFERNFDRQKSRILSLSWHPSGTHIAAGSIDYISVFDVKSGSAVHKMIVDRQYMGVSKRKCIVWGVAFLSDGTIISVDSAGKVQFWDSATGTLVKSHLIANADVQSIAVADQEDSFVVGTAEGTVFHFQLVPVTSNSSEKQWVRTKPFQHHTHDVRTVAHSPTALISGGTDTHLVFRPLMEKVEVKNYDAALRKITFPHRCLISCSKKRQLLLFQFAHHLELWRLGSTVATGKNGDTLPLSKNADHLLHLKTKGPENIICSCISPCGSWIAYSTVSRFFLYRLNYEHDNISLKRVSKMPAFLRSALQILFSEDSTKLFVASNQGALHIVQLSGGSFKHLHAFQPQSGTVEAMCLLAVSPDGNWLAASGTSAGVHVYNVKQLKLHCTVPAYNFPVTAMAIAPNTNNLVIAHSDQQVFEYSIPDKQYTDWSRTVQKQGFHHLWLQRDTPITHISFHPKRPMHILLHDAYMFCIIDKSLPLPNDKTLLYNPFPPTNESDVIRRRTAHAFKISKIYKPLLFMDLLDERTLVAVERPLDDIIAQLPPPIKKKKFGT
# Sequence of UniProt Q8TBZ6 (Q8TBZ6 whole entry, looked up): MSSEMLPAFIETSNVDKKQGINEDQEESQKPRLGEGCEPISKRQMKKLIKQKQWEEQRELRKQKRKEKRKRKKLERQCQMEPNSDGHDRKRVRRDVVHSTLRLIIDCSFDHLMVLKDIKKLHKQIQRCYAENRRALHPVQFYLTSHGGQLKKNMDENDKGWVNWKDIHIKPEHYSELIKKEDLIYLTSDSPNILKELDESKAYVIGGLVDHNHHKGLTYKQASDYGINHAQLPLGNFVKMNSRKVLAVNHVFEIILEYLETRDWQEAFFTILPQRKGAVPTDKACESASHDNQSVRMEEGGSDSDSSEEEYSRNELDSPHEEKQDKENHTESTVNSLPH
# Sequence of UniProt Q9H4A3 (Q9H4A3 whole entry, looked up): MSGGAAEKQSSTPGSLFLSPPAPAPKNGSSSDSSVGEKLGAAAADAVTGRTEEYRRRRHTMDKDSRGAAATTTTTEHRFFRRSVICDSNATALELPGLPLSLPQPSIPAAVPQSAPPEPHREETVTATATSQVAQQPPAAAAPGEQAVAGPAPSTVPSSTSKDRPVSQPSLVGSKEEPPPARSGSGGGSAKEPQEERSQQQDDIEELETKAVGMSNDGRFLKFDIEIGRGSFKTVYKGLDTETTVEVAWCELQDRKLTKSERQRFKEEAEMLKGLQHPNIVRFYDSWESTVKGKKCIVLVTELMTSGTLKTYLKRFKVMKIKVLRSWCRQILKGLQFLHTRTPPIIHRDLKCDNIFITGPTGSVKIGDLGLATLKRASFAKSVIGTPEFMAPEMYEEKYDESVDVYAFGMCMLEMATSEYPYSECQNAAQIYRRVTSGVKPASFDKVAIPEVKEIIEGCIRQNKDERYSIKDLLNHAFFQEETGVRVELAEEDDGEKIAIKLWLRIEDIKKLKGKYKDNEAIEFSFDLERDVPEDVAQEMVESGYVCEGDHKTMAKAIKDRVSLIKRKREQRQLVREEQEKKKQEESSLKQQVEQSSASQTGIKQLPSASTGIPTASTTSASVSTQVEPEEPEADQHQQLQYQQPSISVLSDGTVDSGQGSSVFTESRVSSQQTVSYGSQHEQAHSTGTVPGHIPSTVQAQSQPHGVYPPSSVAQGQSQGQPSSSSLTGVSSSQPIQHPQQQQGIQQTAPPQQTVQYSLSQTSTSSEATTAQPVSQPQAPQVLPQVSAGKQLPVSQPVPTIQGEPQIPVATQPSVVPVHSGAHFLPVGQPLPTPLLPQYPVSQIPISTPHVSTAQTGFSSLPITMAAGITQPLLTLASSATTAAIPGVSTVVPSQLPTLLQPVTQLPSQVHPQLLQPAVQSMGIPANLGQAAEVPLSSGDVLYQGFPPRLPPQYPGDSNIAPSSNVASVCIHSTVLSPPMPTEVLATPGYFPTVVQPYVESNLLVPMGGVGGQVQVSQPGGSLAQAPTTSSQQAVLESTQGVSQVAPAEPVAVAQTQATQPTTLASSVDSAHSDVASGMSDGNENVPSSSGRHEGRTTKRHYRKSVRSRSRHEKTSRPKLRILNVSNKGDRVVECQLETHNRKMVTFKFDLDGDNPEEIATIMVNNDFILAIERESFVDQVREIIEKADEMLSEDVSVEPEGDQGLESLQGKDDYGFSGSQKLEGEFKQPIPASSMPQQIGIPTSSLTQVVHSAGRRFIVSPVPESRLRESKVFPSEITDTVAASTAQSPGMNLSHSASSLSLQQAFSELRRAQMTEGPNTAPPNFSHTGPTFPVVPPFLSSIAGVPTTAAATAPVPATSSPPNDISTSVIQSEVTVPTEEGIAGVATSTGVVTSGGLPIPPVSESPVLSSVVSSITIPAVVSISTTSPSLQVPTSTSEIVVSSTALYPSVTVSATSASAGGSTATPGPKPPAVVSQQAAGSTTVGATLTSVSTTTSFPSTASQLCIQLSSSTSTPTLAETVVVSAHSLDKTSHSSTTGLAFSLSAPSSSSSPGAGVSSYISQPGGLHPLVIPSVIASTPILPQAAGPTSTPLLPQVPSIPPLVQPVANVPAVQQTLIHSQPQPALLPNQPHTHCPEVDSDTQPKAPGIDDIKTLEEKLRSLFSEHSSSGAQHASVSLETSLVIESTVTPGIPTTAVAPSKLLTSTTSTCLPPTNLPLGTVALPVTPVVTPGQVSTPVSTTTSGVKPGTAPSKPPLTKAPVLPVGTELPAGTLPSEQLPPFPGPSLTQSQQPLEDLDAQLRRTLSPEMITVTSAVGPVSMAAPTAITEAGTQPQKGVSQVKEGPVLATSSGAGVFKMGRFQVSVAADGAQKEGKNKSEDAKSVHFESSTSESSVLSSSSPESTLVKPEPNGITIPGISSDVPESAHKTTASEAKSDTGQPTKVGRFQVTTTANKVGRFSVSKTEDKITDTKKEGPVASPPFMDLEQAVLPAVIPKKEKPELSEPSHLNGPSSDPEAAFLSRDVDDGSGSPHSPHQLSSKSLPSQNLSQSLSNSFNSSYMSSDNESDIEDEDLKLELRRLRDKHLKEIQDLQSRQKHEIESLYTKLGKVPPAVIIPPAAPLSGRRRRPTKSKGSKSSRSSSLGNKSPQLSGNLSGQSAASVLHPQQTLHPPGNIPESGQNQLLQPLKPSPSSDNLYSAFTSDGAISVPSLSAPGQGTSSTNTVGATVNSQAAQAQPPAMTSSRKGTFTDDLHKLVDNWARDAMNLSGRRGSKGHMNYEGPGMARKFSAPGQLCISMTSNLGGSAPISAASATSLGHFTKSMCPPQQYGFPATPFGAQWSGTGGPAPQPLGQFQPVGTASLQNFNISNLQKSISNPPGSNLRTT
# Sequence of UniProt Q7L0Y3 (Q7L0Y3 whole entry, looked up): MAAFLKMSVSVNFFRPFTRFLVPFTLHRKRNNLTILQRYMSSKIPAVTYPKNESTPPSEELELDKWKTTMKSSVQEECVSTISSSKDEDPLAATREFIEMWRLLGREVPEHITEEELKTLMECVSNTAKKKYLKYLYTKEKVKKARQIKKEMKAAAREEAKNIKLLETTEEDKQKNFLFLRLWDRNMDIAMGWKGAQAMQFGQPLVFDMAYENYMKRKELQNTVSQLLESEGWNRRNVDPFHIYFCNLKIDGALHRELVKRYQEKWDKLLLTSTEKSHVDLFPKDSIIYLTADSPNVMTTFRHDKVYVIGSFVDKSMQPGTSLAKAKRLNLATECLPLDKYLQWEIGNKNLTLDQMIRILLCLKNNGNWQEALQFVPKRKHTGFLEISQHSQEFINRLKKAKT
Target,log2 fold change (saracatinib),log2 fold change (sotrastaurin),log2 fold change (alvocidib),log2 fold change (Tubastatin A),log2 fold change [1],log2 fold change (defactinib),log2 fold change (rucaparib),log2 fold change [2],log2 fold change (encorafenib),log2 fold change [3],log2 fold change [4],log2 fold change (filanesib),log2 fold change (zotarolimus),log2 fold change (idasanutlin),log2 fold change (alisertib),log2 fold change [5],log2 fold change (gefitinib),log2 fold change [6],log2 fold change (lapatinib),log2 fold change (pictilisib)
VTA1 (UniProt Q9NP79),0.028,-0.022,-0.081,-0.046,0.045,-0.029,0.011,-0.011,0.023,-0.033,-0.01,-0.033,0.044,-0.094,-0.014,0.056,-0.003,-0.008,-0.014,0.006
WASH2P (UniProt Q6VEQ5),0.009,-0.08,-0.018,-0.059,0.02,-0.004,-0.011,-0.037,0.004,0.007,0.007,-0.067,-0.029,-0.055,-0.027,0.067,0.001,-0.036,0.016,0.053
TNPO3 (UniProt Q9Y5L0),0.034,-0.075,-0.114,-0.03,-0.011,-0.067,0,-0.013,0.032,-0.003,0.053,-0.094,0.036,-0.074,-0.064,-0.035,-0.012,-0.004,-0.035,0.077
UBC (UniProt P0CG48),-0.106,0.042,-0.049,0.252,0.002,0.031,0.053,0.017,-0.124,0.005,-0.064,0.09,0.048,0,-0.002,0.06,0.038,0.018,-0.101,0.008
UTP4 (UniProt Q969X6),0.05,0.013,0.104,-0.097,0.015,0.178,0.086,0.002,-0.016,0.041,-0.05,-0.043,-0.017,-0.034,-0.095,0.132,0,0.029,-0.006,0.035
TMEM63B (UniProt Q5T3F8),-0.084,-0.055,0.021,-0.015,0.019,0.015,-0.004,-0.068,0.023,0,-0.125,-0.089,-0.018,0.011,-0.037,-0.028,-0.03,-0.028,0.032,0.003
WNK1 isoform 7 (UniProt Q9H4A3),0.022,0.003,-0.007,-0.005,-0.047,0.003,0.013,-0.035,0.012,0.006,-0.034,-0.003,-0.006,-0.026,-0.026,0.082,0,0.032,-0.002,0
VAMP7 (UniProt P51809),0.029,0.012,-0.019,-0.001,0.03,-0.028,-0.027,-0.022,0.029,-0.011,0.035,-0.095,-0.005,-0.111,-0.072,0.099,0.033,0.012,-0.005,-0.001
TMTC3 (UniProt Q6ZXV5),-0.03,0.028,0.009,0.009,0.012,0.009,0.022,0.006,0.028,-0.019,-0.092,0.01,0.006,-0.03,0.105,-0.085,-0.007,-0.041,0.053,0.032
TRMT10C (UniProt Q7L0Y3),-0.129,-0.013,-0.126,-0.064,-0.024,-0.055,-0.011,0.042,0.041,-0.056,-0.045,-0.031,0.016,-0.107,-0.033,0.018,0.039,0.005,-0.033,0.007
TRMT10A (UniProt Q8TBZ6),-0.028,-0.024,-0.12,-0.038,0.054,-0.06,0.016,0.032,0.026,0.036,-0.195,-0.134,0.054,-0.081,0.048,-0.006,-0.025,0.028,0.03,0.093
XPO1 (UniProt O14980),0.003,-0.088,-0.096,0.001,-0.028,-0.093,-0.012,0.02,0.094,-0.041,0.074,-0.121,0.004,-0.123,-0.003,0.023,-0.032,0.001,-0.023,-0.071
USP25 isoform 3 (UniProt Q9UHP3),0.045,-0.003,-0.031,0.061,0.044,-0.045,0.019,-0.028,0.01,-0.033,-0.011,0.037,0.014,-0.039,0.027,0.004,0.032,0.022,0.001,0.018
TMEM223 (UniProt A0PJW6),0.114,0.048,-0.025,-0.059,0.045,0.015,-0.03,-0.02,-0.047,0.022,-0.042,-0.109,0.083,-0.112,-0.046,-0.147,-0.028,0.038,0.018,-0.007
TRIM28 (UniProt Q13263),0.008,-0.064,-0.128,0.048,0.054,-0.121,-0.075,-0.019,0.047,-0.032,0.015,-0.017,0.046,-0.031,-0.087,0.003,0.002,-0.03,-0.005,0.033
UGDH (UniProt O60701),-0.036,-0.284 (active),-0.273,0.004,-0.085,-0.209,-0.089,0.074,0.087,-0.038,0.164,0.001,0.053,-0.043,0.067,0.04,0.118,0.059,-0.036,0.022
